The campaign covered roughly 5,500 compounds. About 2,000 (36%) were called active. Inconclusive results (about 18%) are left out. No stated cut-off is given here; in the data, active means normalized growth mostly below about 0.91 (no sharp cut-off); inconclusive means no clear call, values can overlap the other calls; inactive means mostly above about 0.92. The list shows a part of the results.
Test: chemical genetic growth profiling, strain panel (AID 1159580);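 further: tested at 20 µM; growth read once vehicle control cultures reached saturation at 30 °C; 1 = growth at the plate median or of vehicle wells; lower values mean less growth of the strain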
Settings: growth OD

Measured: normalized growth

CC(=O)N[C@@H](CS)C(=O)O
inactive: S. cerevisiae deletion strains, locus YAL013W, strain DEP1, hits give low values 1 | S. cerevisiae deletion strains, locus YAL021C, strain ccr4, hits give low values 1.02 | S. cerevisiae deletion strains, locus YAL026C, strain drs2, hits give low values 1 | S. cerevisiae deletion strains, locus YAL030W, strain snc1, hits give low values 0.995 | S. cerevisiae deletion strains, locus YBL061C, strain skt5, hits give low values 1.01 | S. cerevisiae deletion strains, locus YBR009C, strain hhf1, hits give low values 1 | S. cerevisiae deletion strains, locus YBR021W, strain FUR4, hits give low values 0.989 | S. cerevisiae deletion strains, locus YBR023C, strain chs3, hits give low values 0.994 | S. cerevisiae deletion strains, locus YBR171W, strain sec66, hits give low values 0.991 | S. cerevisiae deletion strains, locus YBR229C, strain ROT2, hits give low values 1.01 | S. cerevisiae deletion strains, locus YBR231C, strain swc5, hits give low values 1.01 | S. cerevisiae deletion strains, locus YBR279W, strain paf1, hits give low values 1.01 | S. cerevisiae deletion strains, locus YCL011C, strain gbp2, hits give low values 0.997 | S. cerevisiae deletion strains, locus YCL016C, strain dcc1, hits give low values 0.998 | S. cerevisiae deletion strains, locus YCL029C, strain bik1, hits give low values 1.03 | S. cerevisiae deletion strains, locus YCL061C, strain MRC1, hits give low values 0.995 | S. cerevisiae deletion strains, locus YCL069W, strain vba3, hits give low values 1.01 | S. cerevisiae deletion strains, locus YCR088W, strain abp1, hits give low values 1 | S. cerevisiae deletion strains, locus YDL005C, strain med2, hits give low values 0.992 | S. cerevisiae deletion strains, locus YDL035C, strain GPR1, hits give low values 1 | S. cerevisiae deletion strains, locus YDL040C, strain nat1, hits give low values 1.01 | S. cerevisiae deletion strains, locus YDL074C, strain BRE1, hits give low values 1.01 | S. cerevisiae deletion strains, locus YDL101C, strain DUN1, hits give low values 1.01 | S. cerevisiae deletion strains, locus YDL134C, strain PPH21, hits give low values 0.997 | S. cerevisiae deletion strains, locus YDL185W, strain tfp1, hits give low values 1.02 | S. cerevisiae deletion strains, locus YDL192W, strain arf1, hits give low values 1.01 | S. cerevisiae deletion strains, locus YDR001C, strain nth1, hits give low values 0.997 | S. cerevisiae deletion strains, locus YDR069C, strain doa4, hits give low values 1.01 | S. cerevisiae deletion strains, locus YDR101C, strain arx1, hits give low values 1.01 | S. cerevisiae deletion strains, locus YDR137W, strain rgp1, hits give low values 1.02 | S. cerevisiae deletion strains, locus YDR159W, strain sac3, hits give low values 1.01 | S. cerevisiae deletion strains, locus YDR162C, strain NBP2, hits give low values 1.02 | S. cerevisiae deletion strains, locus YDR195W, strain ref2 0.985 | S. cerevisiae deletion strains, locus YDR297W, strain sur2, hits give low values 0.99 | S. cerevisiae deletion strains, locus YDR318W, strain mcm21, hits give low values 1.02 | S. cerevisiae deletion strains, locus YDR334W, strain swr1, hits give low values 1 | S. cerevisiae deletion strains, locus YDR335W, strain msn5, hits give low values 1.01 | S. cerevisiae deletion strains, locus YDR388W, hits give low values 1.02 | S. cerevisiae deletion strains, locus YDR392W, strain spt3, hits give low values 1.02 | S. cerevisiae deletion strains, locus YDR502C, strain sam2, hits give low values 1.01 | S. cerevisiae deletion strains, locus YEL003W, strain gim4, hits give low values 1.01 | S. cerevisiae deletion strains, locus YEL037C, strain rad23, hits give low values 1 | S. cerevisiae deletion strains, locus YEL061C, strain CIN8 (second series), hits give low values 0.988 | S. cerevisiae deletion strains, locus YEL061C, strain CIN8, hits give low values 1.01 | S. cerevisiae deletion strains, locus YER015W, strain faa2, hits give low values 1 | S. cerevisiae deletion strains, locus YER016W, strain bim1, hits give low values 0.995 | S. cerevisiae deletion strains, locus YER110C, hits give low values 1.03 | S. cerevisiae deletion strains, locus YER111C, strain swi4, hits give low values 0.989 | S. cerevisiae deletion strains, locus YER155C, strain BEM2 (second series), hits give low values 1.01 | S. cerevisiae deletion strains, locus YER155C, strain BEM2, hits give low values 1.01 | S. cerevisiae deletion strains, locus YER167W, strain BCK2, hits give low values 1.01 | S. cerevisiae deletion strains, locus YFR010W, strain ubp6, hits give low values 0.983 | S. cerevisiae deletion strains, locus YGL078C, strain dbp3, hits give low values 1.01 | S. cerevisiae deletion strains, locus YGL086W, strain mad1, hits give low values 1.01 | S. cerevisiae deletion strains, locus YGL167C, strain pmr1, hits give low values 0.995 | S. cerevisiae deletion strains, locus YGL173C, strain kem1, hits give low values 1 | S. cerevisiae deletion strains, locus YGL227W, strain vid30, hits give low values 1 | S. cerevisiae deletion strains, locus YGL240W, strain doc1, hits give low values 0.964 | S. cerevisiae deletion strains, locus YGL248W, strain PDE1, hits give low values 1.02 | S. cerevisiae deletion strains, locus YGL253W, strain hxk2, hits give low values 1.02 | S. cerevisiae deletion strains, locus YGR135W, strain pre9, hits give low values 1.02 | S. cerevisiae deletion strains, locus YGR252W, strain gcn5, hits give low values 0.999 | S. cerevisiae deletion strains, locus YHR013C, strain ard1, hits give low values 1.02 | S. cerevisiae deletion strains, locus YHR027C, strain rpn1, hits give low values 1.01 | S. cerevisiae deletion strains, locus YHR030C, strain SLT2, hits give low values 1.01 | S. cerevisiae deletion strains, locus YHR079C, strain IRE1 (second series), hits give low values 1.03 | S. cerevisiae deletion strains, locus YHR094C, strain hxt1, hits give low values 1.01 | S. cerevisiae deletion strains, locus YHR129C, strain ARP1, hits give low values 1.01 | S. cerevisiae deletion strains, locus YHR142W, strain chs7, hits give low values 1.02 | S. cerevisiae deletion strains, locus YHR200W, strain rpn10, hits give low values 1.02 | S. cerevisiae deletion strains, locus YIL066C, strain RNR3, hits give low values 1.02 | S. cerevisiae deletion strains, locus YIL073C, strain SPO22, hits give low values 1.07 | S. cerevisiae deletion strains, locus YIL125W, strain kgd1, hits give low values 1.02 | S. cerevisiae deletion strains, locus YIR030C, strain dcg1, hits give low values 1.01 | S. cerevisiae deletion strains, locus YJL092W, strain hpr5, hits give low values 1.02 | S. cerevisiae deletion strains, locus YJL095W, strain BCK1 (second series), hits give low values 1.01 | S. cerevisiae deletion strains, locus YJL095W, strain BCK1, hits give low values 1.01 | S. cerevisiae deletion strains, locus YJL115W, strain asf1, hits give low values 0.991 | S. cerevisiae deletion strains, locus YJL129C, strain trk1, hits give low values 1 | S. cerevisiae deletion strains, locus YJL134W, strain LCB3, hits give low values 1.01 | S. cerevisiae deletion strains, locus YJL154C, strain vps35, hits give low values 1.01 | S. cerevisiae deletion strains, locus YJL164C, strain tpk1, hits give low values 1 | S. cerevisiae deletion strains, locus YJL166W, strain qcr8, hits give low values 0.985 | S. cerevisiae deletion strains, locus YJL168C, strain set2, hits give low values 1.01 | S. cerevisiae deletion strains, locus YJL187C, strain SWE1 (second series), hits give low values 1.03 | S. cerevisiae deletion strains, locus YJR043C, strain POL32, hits give low values 1 | S. cerevisiae deletion strains, locus YKL009W, strain mrt4, hits give low values 1.04 | S. cerevisiae deletion strains, locus YKL068W, hits give low values 1.01 | S. cerevisiae deletion strains, locus YKL085W, strain MDH1 (second series), hits give low values 1 | S. cerevisiae deletion strains, locus YKL085W, strain MDH1, hits give low values 1 | S. cerevisiae deletion strains, locus YKL160W, strain elf1, hits give low values 0.998 | S. cerevisiae deletion strains, locus YKR001C, strain vps1, hits give low values 1.01 | S. cerevisiae deletion strains, locus YKR026C, strain gcn3, hits give low values 0.991 | S. cerevisiae deletion strains, locus YKR091W, strain srl3, hits give low values 1.01 | S. cerevisiae deletion strains, locus YLL001W, strain dnm1, hits give low values 0.994 | S. cerevisiae deletion strains, locus YLL026W, hits give low values 1.01 | S. cerevisiae deletion strains, locus YLL041C, strain sdh2, hits give low values 1.01 | S. cerevisiae deletion strains, locus YLR027C, strain aat2, hits give low values 1.01 | S. cerevisiae deletion strains, locus YLR039C, strain RIC1, hits give low values 1.02 | S. cerevisiae deletion strains, locus YLR058C, strain SHM2, hits give low values 1.02 | S. cerevisiae deletion strains, locus YLR102C, strain apc9, hits give low values 1.02 | S. cerevisiae deletion strains, locus YLR221C, strain rsa3, hits give low values 1 | S. cerevisiae deletion strains, locus YLR258W, strain gsy2, hits give low values 1.01 | S. cerevisiae deletion strains, locus YLR262C, strain YPT6 (second series), hits give low values 1 | S. cerevisiae deletion strains, locus YLR262C, strain YPT6, hits give low values 1.08 | S. cerevisiae deletion strains, locus YLR268W, strain sec22, hits give low values 1.02 | S. cerevisiae deletion strains, locus YLR320W, strain mms22, hits give low values 1.01 | S. cerevisiae deletion strains, locus YLR330W, strain CHS5, hits give low values 1.01 | S. cerevisiae deletion strains, locus YLR342W, strain FKS1 (second series), hits give low values 0.995 | S. cerevisiae deletion strains, locus YLR342W, strain FKS1, hits give low values 1.01 | S. cerevisiae deletion strains, locus YLR357W, strain rsc2, hits give low values 0.989 | S. cerevisiae deletion strains, locus YLR370C, strain arc18, hits give low values 1.01 | S. cerevisiae deletion strains, locus YLR371W, strain rom2, hits give low values 1.03 | S. cerevisiae deletion strains, locus YLR384C, strain iki3, hits give low values 1.01 | S. cerevisiae deletion strains, locus YLR418C, strain cdc73, hits give low values 1.05 | S. cerevisiae deletion strains, locus YML016C, strain PPZ1, hits give low values 1.01 | S. cerevisiae deletion strains, locus YML032C, strain rad52, hits give low values 1.01 | S. cerevisiae deletion strains, locus YML120C, strain ndi1, hits give low values 0.999 | S. cerevisiae deletion strains, locus YML124C, strain tub3, hits give low values 1.04 | S. cerevisiae deletion strains, locus YMR058W, strain fet3, hits give low values 0.998 | S. cerevisiae deletion strains, locus YMR078C, strain ctf18, hits give low values 1.03 | S. cerevisiae deletion strains, locus YMR125W, strain sto1, hits give low values 1.01 | S. cerevisiae deletion strains, locus YMR129W, hits give low values 0.984 | S. cerevisiae deletion strains, locus YMR205C, strain PFK2, hits give low values 0.995 | S. cerevisiae deletion strains, locus YMR223W, strain ubp8, hits give low values 1.02 | S. cerevisiae deletion strains, locus YMR231W, strain pep5, hits give low values 1 | S. cerevisiae deletion strains, locus YMR263W, strain SAP30, hits give low values 1.01 | S. cerevisiae deletion strains, locus YMR307W, strain GAS1, hits give low values 1.04 | S. cerevisiae deletion strains, locus YNL067W, strain RPL9B, hits give low values 1.03 | S. cerevisiae deletion strains, locus YNL071W, strain lat1, hits give low values 1.02 | S. cerevisiae deletion strains, locus YNL128W, strain TEP1, hits give low values 1.03 | S. cerevisiae deletion strains, locus YNL153C, strain GIM3, hits give low values 1.02 | S. cerevisiae deletion strains, locus YNL209W, strain ssb2, hits give low values 1 | S. cerevisiae deletion strains, locus YNL233W, strain BNI4, hits give low values 1.01 | S. cerevisiae deletion strains, locus YNL248C, strain rpa49, hits give low values 1.08 | S. cerevisiae deletion strains, locus YNL250W, strain rad50, hits give low values 1.01 | S. cerevisiae deletion strains, locus YNL271C, strain bni1, hits give low values 1.03 | S. cerevisiae deletion strains, locus YNL298W, strain CLA4, hits give low values 1.02 | S. cerevisiae deletion strains, locus YNL307C, strain MCK1, hits give low values 1.02 | S. cerevisiae deletion strains, locus YNL322C, strain KRE1 (second series), hits give low values 0.999 | S. cerevisiae deletion strains, locus YNR049C, strain mso1, hits give low values 1 | S. cerevisiae deletion strains, locus YNR052C, strain pop2, hits give low values 1.03 | S. cerevisiae deletion strains, locus YOL006C, strain TOP1, hits give low values 0.995 | S. cerevisiae deletion strains, locus YOL012C, strain htz1 0.978 | S. cerevisiae deletion strains, locus YOL147C, strain pex11, hits give low values 1.02 | S. cerevisiae deletion strains, locus YOR001W, strain rrp6, hits give low values 1.02 | S. cerevisiae deletion strains, locus YOR061W, strain CKA2, hits give low values 1.02 | S. cerevisiae deletion strains, locus YOR069W, strain VPS5, hits give low values 1.01 | S. cerevisiae deletion strains, locus YOR070C, strain gyp1, hits give low values 1 | S. cerevisiae deletion strains, locus YOR080W, strain dia2, hits give low values 0.984 | S. cerevisiae deletion strains, locus YOR083W, strain WHI5, hits give low values 1 | S. cerevisiae deletion strains, locus YOR106W, strain vam3, hits give low values 1.02 | S. cerevisiae deletion strains, locus YOR136W, strain idh2, hits give low values 1.03 | S. cerevisiae deletion strains, locus YOR144C, strain elg1, hits give low values 1.03 | S. cerevisiae deletion strains, locus YOR184W, strain ser1, hits give low values 1.01 | S. cerevisiae deletion strains, locus YOR265W, strain rbl2, hits give low values 1 | S. cerevisiae deletion strains, locus YOR270C, strain vph1, hits give low values 1.04 | S. cerevisiae deletion strains, locus YOR290C, strain snf2, hits give low values 0.994 | S. cerevisiae deletion strains, locus YOR316C, strain cot1, hits give low values 1.02 | S. cerevisiae deletion strains, locus YPL051W, strain arl3, hits give low values 1.01 | S. cerevisiae deletion strains, locus YPL078C, strain atp4, hits give low values 0.992 | S. cerevisiae deletion strains, locus YPL106C, strain sse1, hits give low values 0.988 | S. cerevisiae deletion strains, locus YPL240C, strain hsp82, hits give low values 0.999 | S. cerevisiae deletion strains, locus YPR119W, strain clb2, hits give low values 1.02 | S. cerevisiae deletion strains, locus YPR141C, strain kar3, hits give low values 1.03 | S. cerevisiae deletion strains, locus YPR163C, strain tif3, hits give low values 1.03 | S. cerevisiae deletion strains, locus YPR167C, strain met16, hits give low values 1.06 | S. cerevisiae deletion strains, strain wtn01, hits give low values 1.01 | S. cerevisiae strains, strain wild type, hits give low values 1.01
